Compounds without any hit were thinned out: in the full panel of roughly 79,000, 15% have a hit. Activity calls are given as the source filed them. Rule as the data show it: active = growth inhibition above about 70%; inactive = the rest.
How the values were obtained:
[1] = NCI Yeast Anticancer Drug Screen. Data for the rad52 strain (AID 147);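 also: 0% = growth of vehicle-treated control cultures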; details: S. cerevisiae rad52 mutant growth inhibition, active compounds read high
Method in brief: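 Screen used a yeast mutant impaired in DNA repair. After compound exposure, growth was measured. Values reflect inhibition compared with vehicle-treated cells.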

[2] = NCI Yeast Anticancer Drug Screen. Data for the wt1 strain (AID 149);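 also: 0% = growth of vehicle-treated wt1 cultures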; details: S. cerevisiae wt1 strain (SPY 50644) growth inhibition, active compounds read high
Method in brief: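 Vehicle-normalised growth inhibition; strain wt1; compound exposure.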

[3] = NCI Yeast Anticancer Drug Screen. Data for the rad50EPP+ strain (AID 151);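 also: 0% = growth of vehicle-treated control cultures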; details: S. cerevisiae rad50 mutant strain, active compounds read high
Method in brief: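 Exposing the rad50EPP+ strain to each compound, growth was compared with vehicle-only cultures to give inhibition.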

[4] = NCI Yeast Anticancer Drug Screen. Data for the mgt1 strain (AID 153); details: S. cerevisiae mgt1 mutant growth inhibition, active compounds read high
Method in brief: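 Genetically defined yeast (mgt1) treated with compound; inhibition of growth expressed against vehicle-treated controls.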

[5] = NCI Yeast Anticancer Drug Screen. Data for the rad50 strain (AID 155);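 also: 0% = growth of vehicle-only cultures of the same strain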; details: S. cerevisiae rad50 strain growth inhibition, active compounds read high
Method in brief: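 A DNA repair-deficient yeast mutant serves as the test organism; compound-induced growth inhibition is calculated against vehicle-treated cells.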

[6] = NCI Yeast Anticancer Drug Screen. Data for the mec2-1 strain (AID 157); details: S. cerevisiae mec2-1 strain, active compounds read high
Method in brief: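 Readout is yeast growth inhibition, normalised to vehicle-treated controls, in the mec2-1 strain exposed to compound.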

[7] = NCI Yeast Anticancer Drug Screen. Data for the rad14 strain (AID 159);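 also: 0% = growth of vehicle-treated control cultures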; details: S. cerevisiae rad14 strain growth inhibition, active compounds read high
Method in brief: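 Vehicle-treated cultures served as the baseline for growth inhibition of a DNA repair-mutant yeast strain exposed to each compound.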

[8] = NCI Yeast Anticancer Drug Screen. Data for the sgs1 mgt1 strain (AID 161);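 also: 0% = growth of cultures given vehicle only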; details: S. cerevisiae sgs1 mgt1 strain, active compounds read high
Method in brief: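 This yeast growth screen uses a strain with defined DNA-repair lesions; compound-treated growth is compared with vehicle-treated growth.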

[9] = NCI Yeast Anticancer Drug Screen. Data for the CLN2oe strain (AID 163);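 also: 0% = growth of vehicle-only control cultures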; details: S. cerevisiae CLN2oe strain, active compounds read high
Method in brief: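 Values reflect how much compound exposure reduced yeast growth, referenced to vehicle-exposed cells. Assay organism is a strain with a defined genetic change affecting cell-cycle control.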

[10] = NCI Yeast Anticancer Drug Screen. Data for the cln2 rad14 strain (AID 165);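 also: 0% = growth equal to vehicle treated cultures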; details: S. cerevisiae cln2 rad14 strain, active compounds read high
Method in brief: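 Relative to vehicle controls, growth inhibition of compound-treated cln2 rad14 yeast was recorded.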

[11] = NCI Yeast Anticancer Drug Screen. Data for the bub3 strain (AID 167); details: S. cerevisiae bub3 mutant strain, active compounds read high
Method in brief: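 Inhibition values come from growth of compound-treated mutant yeast normalised to vehicle-treated controls.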

[12] = NCI Yeast Anticancer Drug Screen. Data for the wt2 strain (AID 169);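 also: 0% = growth of vehicle-treated yeast cultures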; details: S. cerevisiae wt2 strain growth inhibition, active compounds read high
Method in brief: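 Values express reduction in yeast growth under compound treatment, referenced to vehicle-treated cells.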

[13] = NCI Yeast Anticancer Drug Screen. Data for the sgs1 strain (AID 173);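 also: 0% = growth of vehicle-only control cultures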; details: S. cerevisiae sgs1 mutant, active compounds read high
Method in brief: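 Treat defined-mutant yeast with compound; measure growth; calculate inhibition relative to vehicle-treated cells.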

[14] = NCI Yeast Anticancer Drug Screen. Data for the mlh1 rad18 strain (AID 175); details: S. cerevisiae mlh1 rad18 strain growth inhibition, active compounds read high
Method in brief: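 Test agents were incubated with a yeast strain of defined genotype (DNA damage repair defect). Inhibition of growth was derived by comparison with vehicle-exposed cultures.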

[15] = NCI Yeast Anticancer Drug Screen. Data for the rad18 strain (AID 177); details: S. cerevisiae rad18 mutant growth inhibition, active compounds read high
Method in brief: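 A genetically defined yeast mutant impaired in DNA damage repair was treated with test compounds, then its growth was measured against cultures receiving vehicle alone.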

[16] = at 5.0 µM (retest, dose inferred, filed as 0.5)
[17] = at 50.0 µM (retest, dose inferred, filed as 5.0)

Measured: growth inhibition

CCCCCCC=C(C(=O)OCC)C(=O)OCC
active: [14]; [17] 85% | [14]; at 50.0 µM 76.3%
inactive: [1]; at 1.2 µM -2% | [1]; at 3.7 µM 0% | [1]; at 11.0 µM -1% | [1]; at 33.0 µM 2% | [1]; at 100.0 µM 23% | [2]; at 1.2 µM -2% | [2]; at 3.7 µM -3% | [2]; at 11.0 µM -6% | [2]; at 33.0 µM -7% | [2]; at 100.0 µM 4% | [3]; at 1.2 µM -1% | [3]; at 3.7 µM 4% | [3]; at 11.0 µM 7% | [3]; at 33.0 µM 14% | [3]; at 100.0 µM 24% | [4]; at 1.2 µM -1% | [4]; at 3.7 µM -3% | [4]; at 11.0 µM 0% | [4]; at 33.0 µM -5% | [4]; at 100.0 µM 13% | [5]; at 1.2 µM -2% | [5]; at 3.7 µM -3% | [5]; [16] -18% | [5]; at 11.0 µM -3% | [5]; at 33.0 µM -5% | [5]; [17] 11% | [5]; at 50.0 µM -8.3% | [5]; at 100.0 µM 22% | [6]; at 1.2 µM -1% | [6]; at 3.7 µM 1% | [6]; [16] -8% | [6]; at 11.0 µM -2% | [6]; at 33.0 µM 5% | [6]; [17] 46% | [6]; at 50.0 µM 38% | [6]; at 100.0 µM 22% | [7]; at 1.2 µM -3% | [7]; at 3.7 µM -4% | [7]; at 11.0 µM -2% | [7]; at 33.0 µM 2% | [7]; at 100.0 µM 13% | [8]; [16] -11% | [8]; [17] 68% | [8]; at 50.0 µM 42% | [9]; at 1.2 µM -4% | [9]; at 3.7 µM -4% | [9]; at 11.0 µM -8% | [9]; at 33.0 µM -10% | [9]; at 100.0 µM 3% | [10]; [16] -13% | [10]; [17] 19% | [10]; at 50.0 µM 18.1% | [11]; at 1.2 µM 0% | [11]; at 3.7 µM 0% | [11]; [16] -6% | [11]; at 11.0 µM -1% | [11]; at 33.0 µM 1% | [11]; [17] 18% | [11]; at 50.0 µM 63% | [11]; at 100.0 µM 17% | [12]; at 1.2 µM -2% | [12]; at 3.7 µM -3% | [12]; at 11.0 µM -5% | [12]; at 33.0 µM -4% | [12]; at 100.0 µM 16% | [13]; at 1.2 µM -1% | [13]; at 3.7 µM -1% | [13]; at 11.0 µM 1% | [13]; at 33.0 µM 5% | [13]; at 100.0 µM 30% | [14]; [16] -3% | [15]; at 1.2 µM -1% | [15]; at 3.7 µM 5% | [15]; at 11.0 µM 8% | [15]; at 33.0 µM 14% | [15]; at 100.0 µM 32%

Source: PubChem BioAssay (NCI)
